Screening data: PubChem, National Center for Advancing Translational Sciences (NCATS)
SARS PLP yeast: qHTS of Yeast-based Assay for SARS-CoV PLP. S. cerevisiae expressing SARS-CoV PLpro, growth rescue. Potency, µM (top dose mostly 32.9 µM), without a hit: at the highest dose activity, positive = growth rescue, actives largely listed as activators. hit rate 0.19% among 330,000; calls by dose curve; further: potency means the concentration at half of the fitted maximal effect; 0% is about no effect; nearly all actives have a fitted effect of over 55% in size
FMDV antiviral: High Throughput Screening for Foot and Mouth Disease Virus Antivirals; FMDV antiviral cell-based qHTS; Potency, µM (doses to about 57.9 µM), without a hit: top-dose activity change, negative = inhibition, actives largely listed as inhibitors; hit rate 1.2% among 410,000; AID 1159524, 2015; calls by dose curve; tested in HEK293T cells; further: read-out not given here; potency means the concentration at half of the fitted maximal effect; on the % scale 0 is the no-effect control and ±100 the full control effect; nearly all actives have a fitted effect of over 45% in size
Lassa entry inh: qHTS for Inhibitors of binding or entry into cells for Lassa Virus; Lassa virus pseudotype entry inhibition, cell reporter; Potency, µM (series often up to 37.9 µM), for inactives: at the highest dose activity change, negative = inhibition, usual class: inhibitors; hit rate 1.2% among 300,000; AID 540256, 2011; calls by dose curve; tested in HEK293 cells; further: potency means the concentration at half of the fitted maximal effect; on the % scale 0 is the no-effect control and ±100 the full control effect; nearly all actives have a fitted effect of over 50% in size
HCMV antiviral: qHTS Assay for inhibitors of the human cytomegalovirus (HCMV); HFF cells, HCMV-luciferase reporter, 72 h; hits give low values; activity change, negative = inhibition, % at 57.5 µM; hit rate 4.5% among 410,000; AID 1259415, 2018; in the data active means activity change below about -60%; inconclusive means no clear call, values can overlap the other calls; inactive means above about -39%; further: on the % scale 0 is the no-effect control and ±100 the full control effect
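Compounds were evaluated in HFFs infected with an HCMV luciferase reporter virus (MOI 1 PFU/cell). Luciferase in lysates collected 72 h post infection served as the replication measure.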
MARV entry inh: qHTS for inhibitors of binding or entry into cells for Marburg Virus. Potency, µM (top dose mostly 37.8 µM), for inactives: at the highest dose activity change, negative = inhibition, actives largely listed as inhibitors. hit rate 1.8% among 300,000. Marburg virus pseudotyped entry inhibition, cell reporter; calls by dose curve; tested in HEK293 cells; further: potency means the concentration at half of the fitted maximal effect; on the % scale 0 is the no-effect control and ±100 the full control effect
HCV inhibitor: qHTS Assay for Inhibitors of Hepatitis C Virus (HCV); Huh7.5.1 HCVcc-Cre infection, luciferase reporter, 44 h; hit rate 3.4% among 340,000; Potency, µM (doses to about 41.8 µM), for inactives: top-dose activity change, negative = inhibition, hits mostly inhibitors; active means well fitted inhibition curve with a large enough effect; inconclusive means small, poorly fitted or top-dose-only effect, or another doubt; inactive means no such curve, though single readings can be large or run the other way; further: potency means the concentration at half of the fitted maximal effect; on the % scale 0 is the no-effect control and ±100 the full control effect
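Infectious HCVcc-Cre (~0.5 moi) was added to cells just after compound, with cells seeded 4 h earlier at 1,000 per well. Luciferase activity after 44 h culture reported infection; substrate was incubated 15 min at room temperature before reading.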
* = called active by the depositor; ? = inconclusive; . = not tested or not shown; + = active, no number; [ ] = another dose, or the depositor's remark. Most compounds without a hit are left out; they make up all but 8% or so of the library.

SMILES	SARS PLP yeast	FMDV antiviral	Lassa entry inh	HCMV antiviral	MARV entry inh	HCV inhibitor
N[C@@H]1CC[C@@]23CCCN2C(=O)CCC[C@H]3[C@H]1Cc1ccccc1	.	.	.	-2	.	.
COCCn1nnnc1C(C(C)C)N(Cc1ccccc1)Cc1cc2cc(OC)ccc2[nH]c1=O (centres undefined)	4%	0%	?	-18	-7%[46.1 µM]	?
CCOc1ccccc1CNC(=O)CCc1c(C)nn(-c2ccc(N3CCCC3)nn2)c1C	.	-6%	-15%[46.1 µM]	-60*	.	.
CCCc1ccc2oc(C(=O)N(Cc3ccncc3)CC3CCCO3)c(C)c2c1 (centres undefined)	-13%	17%	6.3µM*	-13	?	?
O=C(Cn1nc(C(F)(F)F)cc1C1CC1)Nc1ccccc1F	15%	-27%	5%	?	1%	-3%
CCOC(=O)C1CCN(C(=O)C2CCN(S(=O)(=O)c3cccc4nsnc34)CC2)CC1	-1%	-12%	19%[46.1 µM]	14	?	6%
O=S(=O)(Nc1ccc(Cc2ccncc2)cc1)c1ccc(Br)cc1	-4%	-13%	?	-63*	?	10µM*
Cc1ccc(-c2cc(=O)c3cc(C)ccc3[nH]2)cc1	4%	-45%	15µM*	0	8.2µM*	?
COc1ccccc1-c1sc2cc3c(cc2c1C#Cc1cncn1C)OCO3	7%	?	.	25	.	0.89µM*
N#C/C(C(=O)N1CCOCC1)=C1\S[C@H](Cc2ccccc2)C(=O)N1c1ccccc1	.	.	.	.	20%	.
CCN(C(=O)CN1C(=O)c2ccccc2Sc2ccc(C(=O)OC)cc21)c1cccc(C)c1	.	0%	0%[46.1 µM]	128	.	.
CC(C)Cn1c(N)c(C(=O)COC(=O)C2Cc3ccccc3CN2S(C)(=O)=O)c(=O)n(C)c1=O (centres undefined)	-5%	-15%	-19%	-28	?	11µM*
Cc1cn(C)c(CC(=O)N2CCN(c3ccc(F)cc3)CC2)c1C(=O)O	.	-14%	6%[46.1 µM]	10	.	.
CC(=O)C1=C(O)C(=O)N(c2ccc(Br)cn2)C1c1cccc([N+](=O)[O-])c1 (centres undefined)	1%	-21%	.	-105*	.	12%
CCOC(=O)c1ccc(NC(=O)c2nc(S(=O)(=O)Cc3ccccc3)ncc2Cl)cc1	1%	35µM*	?	-99*	11µM*	10µM*
O=S(=O)(Nc1ccc(Cc2ccncc2)cc1)c1ccc(Cl)cc1	1%	-29%	?	-65*	?	11µM*
COc1cccc(C(=O)NCC2Cc3cccc(-c4ncccn4)c3O2)c1OC (centres undefined)	.	-11%	.	.	.	.
COC(=O)c1ccc2c(=O)n(CCO)c(=S)[nH]c2c1	3%	-1%	7%	-8	7%	8%
Cc1ccc(NC(=O)c2ccc(S(=O)(=O)N3CCCCC3)cc2)nc1	-3%	-4%	.	-23	.	1%
Cc1cccc(N2C(=O)/C(=C/N3CCN(C(=O)c4ccco4)CC3)C(=O)NC2=S)c1	5%	-4%	2%	-5	6%	3%
O=c1cc(CN2CCN(c3ccccc3)CC2)nc2scc(-c3ccccc3)n12	-2%	-25%	?	25	0%[46.1 µM]	-9%
COc1ccc(-c2csc(C3=C(O)CN(Cc4ccc(Cl)cc4)C3=N)n2)cc1OC	0%	-7%	-19%	-33	-1%	11µM*
COCCN1C(=O)c2[nH]nc(-c3ccccc3O)c2C1c1ccc(OCc2ccccc2)c(OC)c1 (centres undefined)	.	-4%	?	-103*	-9%[46.1 µM]	.
CCC1(C2CCN(Cc3ccccc3Cl)CC2)NC(=O)N(CC2COc3ccccc3O2)C1=O (centres undefined)	.	-17%	.	.	.	.
CN1C(=O)[C@H](Cc2ccc([N+](=O)[O-])cc2)NC1=S	5%	5%	?	-72*	0%[46.1 µM]	1%
COc1c(C)cc(C(=O)C2CCCN(C(=O)c3ccc4cc[nH]c4c3)C2)cc1C (centres undefined)	-1%	4%	?	-11	-27%[46.1 µM]	-6%
O=c1cc(-c2ccccc2)[nH]c2ccc(F)cc12	9%	5%	?	-62*	-45%	-10%
C#CCOCCOCCOCCNc1nc(N2CCN(C(=O)CCCCCCCCCCNC(=O)Cn3cc(C[C@@H](C)O)nn3)CC2)nc(N2CCN(C(=O)CCCCCCCCCCNC(=O)[C@@H]([C@H](C)CC)n3cc(CCCCCN)nn3)CC2)n1	-5%	35µM*	.	.	.	?
